This is a sample that favours compounds with a hit; in the whole collection about 13% have one here.
LASV entry inh – inhibitors of Lassa virus binding or cell entry; Potency, µM (top dose mostly 37.9 µM), hits mostly inhibitors; AID 540256; Lassa virus pseudotype entry inhibition, cell reporter; 300,000 tested, 1.2% active; calls by dose curve; tested in HEK293 cells; also: nearly all actives have a fitted effect of over 50% in size
CHX counter – counter-screen hit for Shiga toxin inhibitors, cycloheximide | AID 2314 | max response, % | 300,000 tested, 12% active | cell reporter, cycloheximide protein synthesis inhibition counterscreen; in the data active = max response mostly above about 13%, no sharp cut-off; inactive = mostly below about 14%; also: read at 38.3 µM for the half of the compounds with a filed dose
FMDV inh – antivirals against foot and mouth disease virus. FMDV antiviral cell-based qHTS. Potency, µM (series often up to 57.9 µM), usual class: inhibitors. 410,000 tested, 1.2% active. AID 1159524; calls by dose curve; tested in HEK293T cells; also: read-out not given here; nearly all actives have a fitted effect of over 45% in size
Shiga inhibitor – inhibitors of Shiga toxin in Vero cells | 290,000 tested, 9.2% active | inhibition, % at 38.7 µM | Vero cells, Shiga toxin protein synthesis inhibition reporter; in the data active = inhibition mostly above about 28%, no sharp cut-off; inactive = mostly below about 43%
HCV inh – blocks hepatitis C virus; Huh7.5.1 HCVcc-Cre infection, luciferase reporter, 44 h; Potency, µM (series often up to 41.8 µM), usual class: inhibitors; 340,000 tested, 3.4% active; AID 651820; active = well fitted inhibition curve with a large enough effect; inconclusive = small, poorly fitted or top-dose-only effect, or another doubt; inactive = no such curve, though single readings can be large or run the other way
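Antiviral activity was scored by luciferase reporter output from cells infected with HCVcc-Cre (~0.5 moi) in presence of compound, 44 h infection period, cells seeded 1,000/well 4 h prior.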
Marburg entry inh – inhibitors of Marburg virus binding or cell entry | Marburg virus pseudotyped entry inhibition, cell reporter | Potency, µM (series often up to 37.8 µM), most hits filed as inhibitors | 300,000 tested, 1.8% active; calls by dose curve; tested in HEK293 cells
Hits are given with their value; i = inactive; ? = inconclusive; nt = no result shown; + = active, no number.

SMILES	LASV entry inh	CHX counter	FMDV inh	Shiga inhibitor	HCV inh	Marburg entry inh
CCOC(=O)N1CCN(C(=O)CSc2nc3c([nH]c4ccccc43)c(=O)n2CCOC)CC1	?	i	i	i	i	i
COc1ccc2c(c1)CC(C(=O)NCCN1CCN(c3ccccc3F)CC1)CO2 (stereo not given)	i	nt	i	nt	nt	nt
COc1ccccc1CNc1ncnc2c1cnn2-c1ccccc1	nt	30.7	i	43.0	i	nt
Cc1cc(NC(=O)CSc2nc(-c3cccs3)cc(C(F)(F)F)n2)no1	?	i	nt	i	?	?
CC1(C)CC(=O)C2=C(C1)OC(N)=C(C#N)C21CCN(C(=O)OCc2ccccc2)CC1	i	i	nt	i	i	i
FC(F)(F)c1nnc(-c2ccccc2)nc1Sc1ccc(Cl)cc1	?	i	i	i	?	14.6µM
N/C(=N\NC(=O)c1ccc(Cl)cc1)c1cnccn1	i	33	i	48	i	?
C=CCSC1=N/C(=C\c2cccnc2)C(=O)N1c1ccc(OC)cc1	i	i	?	i	?	?
CCOc1ccc(Cc2n[nH]c(=S)n2N)cc1	i	i	i	i	i	i
COc1ccc(NC(=O)CC2C(=O)N(c3ccc(Cl)cc3)C(=S)N2NC(=O)c2cccc(F)c2)cc1 (stereo not given)	?	16	i	i	i	?
CCn1c(/C=C/c2ccc(O)c(O)c2)nc2ccccc2c1=O	nt	i	i	i	i	nt
Nc1nc2c(c(=O)[nH]1)CN(Cc1ccccc1)CC2	nt	nt	i	nt	i	nt
CC(=O)Oc1ccc(-c2ccc(C(=O)Nc3cccc(S(=O)(=O)N4CCOCC4)c3)cc2)cc1	?	9.4	?	i	?	?
Cc1cccc(CSCCNC(=O)Nc2ccccc2)c1	i	i	i	i	i	i
Cc1cccc(Cc2c(C)nc3c(C(=O)N4CCN(Cc5ccc6c(c5)OCO6)CC4)cnn3c2C)c1	i	i	?	i	?	i
O=C1/C(=C\c2ccccc2)C[C@@]2(O)[C@H]3Cc4ccc(O)c5c4[C@@]2(CCN3CC2CC2)[C@H]1O5	nt	nt	10µM	nt	nt	nt
c1ccc(OCCCc2nc(-c3ccncc3)no2)cc1	i	i	nt	i	i	i
Cc1ccccc1OCC(O)CN (stereo not given)	i	i	i	i	i	i
CCCS(=O)(=O)N1CCN(Cc2ccc3c(c2)c2ccccc2n3CC)CC1	?	i	?	i	?	10µM
Cc1ccc(-c2cc(C(=O)OCC(=O)Nc3cc(C)on3)c3ccccc3n2)c(C)c1	i	i	i	i	i	i
Cc1ccc2oc(C(=O)NCC3CCOCC3)c(C)c2c1	nt	i	i	59.2	i	nt
COc1ccc2nc(C)c(C(N)=O)cc2c1	i	i	i	i	i	?
COc1ccc(C2CC(=O)c3cc(OC)ccc3O2)cc1 (stereo not given)	i	nt	i	nt	i	i
N=c1c2c(n(Cc3ccc(F)cc3)c3c1CCC3)CCCC2	nt	i	?	i	i	nt
CCCn1nnc(NC(=O)/C=C/c2ccc(C(C)C)cc2)n1	nt	i	i	i	?	nt
SMILES	LASV entry inh	CHX counter	FMDV inh	Shiga inhibitor	HCV inh	Marburg entry inh
O=C(NCc1ccccc1CN1CCCC1)c1ccc(Cl)c(N2CCCC2=O)c1	nt	nt	i	nt	18µM	nt
COc1cc2cc(CN(Cc3cccs3)C(=S)Nc3ccc(C)cc3)c(=O)[nH]c2cc1OC	4.6µM	i	i	i	i	?
Cn1c(-c2ccc(CN3CCCCC3)o2)nc2ccccc21	?	26	i	84	i	i
Cc1cc(NCCCN2CCOCC2)n2ncc(-c3ccccc3)c2n1	i	56	i	78	?	?
COc1ccc(CCNC(=O)CCS(=O)(=O)c2ccc3c(c2)NC(=O)C(C)S3)cc1OC (stereo not given)	nt	i	i	i	i	nt
CCc1ccc(NC(=O)c2cc(C)nn2-c2ccccc2)cc1	?	12.9	i	i	i	i
O=C(CC(C(=O)O)c1cccc(Cl)c1)c1ccccc1 (stereo not given)	nt	i	i	i	i	nt
Cc1nc([N+](=O)[O-])c(Br)n1CC(=O)c1ccccc1	i	i	?	i	?	?
O=C(c1cccc(F)c1)N1CCN(C(=O)c2cc3ncc(Br)cn3n2)CC1	i	i	i	i	i	i
C=CCn1c(SCC(=O)N2CCOCC2)nc2scc(-c3ccco3)c2c1=O	10µM	i	i	i	?	i
COc1ccc(NC(=O)CSc2nc(C)cs2)c([N+](=O)[O-])c1	i	nt	i	nt	i	i
CCCCC(=O)Nc1cccc(NC(=O)c2cccc([N+](=O)[O-])c2)c1	nt	i	i	i	?	nt
CCCCC(=O)Nc1ccc(NC(=O)c2cccs2)cn1	i	nt	i	nt	i	i
CC1C(=O)N(Cc2cn(CCC3OCCCO3)nn2)CCS(=O)(=O)N1Cc1ccc(-c2ccc(Cl)cc2)cc1 (stereo not given)	nt	nt	11µM	nt	nt	nt
O=C(Nc1cnccn1)c1ccc(Cl)cc1	i	i	i	58	i	i
O=C(N/N=C/c1ccco1)c1ccccc1OCc1ccccc1Cl	i	19	i	i	?	?
Cc1ccn2cc(C(=O)NCc3ccco3)nc2c1	?	25	i	58	i	?
C/C(CC(=O)Nc1cccc(Cl)c1Cl)=N\NC(=O)c1ccccc1C	i	11	i	i	i	?
CCOc1ccccc1N(C)C(=O)Cn1nc(Cc2cccnc2)c2ccccc2c1=O	i	nt	i	nt	nt	i
CCCCn1c(=NC(=O)c2cc3ccccc3o2)c(C(=O)OCC)cc2c(=O)n3ccccc3nc21	i	nt	i	nt	nt	?
O=C(Nc1ccccc1C(=O)Nc1nnc(C(F)(F)F)s1)c1ccccc1	10µM	i	?	i	i	4µM
S=C(NCc1ccc2c(c1)OCO2)Nc1ccc2nsnc2c1	i	15	i	i	?	i
O=C(c1cccs1)N1CCc2ccccc21	i	53.7	i	70.2	?	i
CC(C)(C)C1=CC(=O)C(=O)C(C(C)(C)C)=C1	?	i	28µM	i	?	i
COc1ccc(/C=C/C(=O)OCC(=O)Nc2ccc(C)cc2)cc1S(=O)(=O)N1CCOCC1	i	i	i	i	i	i
SMILES	LASV entry inh	CHX counter	FMDV inh	Shiga inhibitor	HCV inh	Marburg entry inh
O=S1(=O)CCOC[C@H](CC2CCCCC2)N1Cc1cccc(C(F)(F)F)c1	nt	i	i	i	?	nt
CCN1C(=O)N(c2ccc(C(C)=O)cc2)S(=O)(=O)c2ccccc21	i	i	i	i	i	nt
CCCC1(C)C(C#N)(C#N)C1(C#N)C#N	4.11µM	nt	nt	nt	nt	16.4µM
CCOc1ccc(N(CC(=O)N2CCCCCC2)S(=O)(=O)c2ccc(C)cc2)cc1	3.5µM	i	i	i	i	i
COc1ccc(NC(=O)c2nnn(Cc3nc(-c4cc(OC)c(OC)c(OC)c4)oc3C)c2C)cc1	i	nt	i	nt	nt	i
COc1ccc(OC)c(N/C=C/C(=O)c2ccc(OC)c(OC)c2)c1	?	15	i	i	i	i
CC(C)CCNC(=O)c1ccc(Cl)c(N)c1	nt	37	nt	57	nt	nt
CCN(CC)S(=O)(=O)c1ccc(N2CCCCC2)c(C(=O)Nc2ccccc2N2CCOCC2)c1	10µM	i	i	i	5.6µM	5.6µM
Cc1cccc(NC(=O)c2onc3c2CCCC3)c1C	i	33	i	116	i	?
CCOc1ccc(CNc2ccc(N3CCCC3)cc2)cc1	i	17	i	i	i	i
CC(=O)c1ccc(NS(=O)(=O)c2ccc(C)cc2)cc1	i	i	i	i	i	i
CCN(CC)S(=O)(=O)c1ccc(N2CCOCC2)c(NS(=O)(=O)c2cc(C(C)(C)C)ccc2C)c1	8.9µM	i	i	i	?	?
CCNc1ccc(-c2nc(-c3ccccn3)no2)cc1[N+](=O)[O-]	i	nt	i	nt	nt	i

High-throughput results from PubChem BioAssay.
